The list is not random: actives were taken first. Their share in the collection is about 1.3%.
ZTA counter – ZTA (EBV) inhibition in EBNA-1 counter-screen | P03206 | ZTA-DNA binding, fluorescence polarization | inhibition, % at 11 µM | 320,000 compounds, 0.15% hits; in the data active means inhibition above about 33%
Target sequence (P03206 whole entry, looked up): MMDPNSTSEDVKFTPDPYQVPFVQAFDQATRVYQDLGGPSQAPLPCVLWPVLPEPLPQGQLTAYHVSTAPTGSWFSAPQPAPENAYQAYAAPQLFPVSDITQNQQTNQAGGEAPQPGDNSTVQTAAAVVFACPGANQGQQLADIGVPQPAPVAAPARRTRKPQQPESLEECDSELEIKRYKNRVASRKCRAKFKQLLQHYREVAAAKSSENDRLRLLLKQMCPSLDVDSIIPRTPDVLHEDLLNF
EBNA-1 inh – blocks EBNA-1 binding to DNA | 300,000 compounds, 0.34% hits | inhibition, % at 14.8 µM | EBNA-1 DNA binding, fluorescence polarization; in the data active means inhibition above about 28%
PREPL inh – human PREPL enzyme inhibition; recombinant PREPL, fluorescence polarization activity-based probe; 320,000 compounds, 0.68% hits; AID 2751; Q4J6C6; inhibition, % at 5.96 µM; in the data active means inhibition above about 43%;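 further: 0% = enzyme with DMSO and 100% = wells lacking enzyme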
LYPLA1 inh – counter-screen for PME1 inhibitors: inhibitors of human LYPLA1; recombinant LYPLA1, FP-Rh probe fluorescence polarization; inhibition, % at 5.9 µM; 320,000 compounds, 0.16% hits;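 active means inhibition above the mean of all tested compounds plus 3 SD, set per campaign, cut at about 14% in these data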;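 further: inhibitors block serine hydrolase probe labeling of LYPLA1 so polarization falls; 0% = enzyme with DMSO and 100% = wells lacking LYPLA1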
Target sequence (O75608 whole entry, looked up): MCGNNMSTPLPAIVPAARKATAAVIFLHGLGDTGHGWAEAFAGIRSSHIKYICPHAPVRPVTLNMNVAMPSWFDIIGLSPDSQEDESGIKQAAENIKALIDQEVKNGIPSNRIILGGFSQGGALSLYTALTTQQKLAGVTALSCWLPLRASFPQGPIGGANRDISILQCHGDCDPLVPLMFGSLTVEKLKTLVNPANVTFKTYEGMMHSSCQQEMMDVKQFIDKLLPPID
LYPLA2 counter – counter-screen for PME1 inhibitors: inhibitors of human LYPLA2 | AID 2177 | inhibition, % at 5.9 µM | O95372 | 320,000 compounds, 0.38% hits | recombinant LYPLA2, FP-Rh probe fluorescence polarization;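 active means inhibition above the screen-wide mean plus 3 SD, limit set per campaign, cut at about 26% in these data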;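 further: 0% = LYPLA2 with DMSO and 100% = wells lacking LYPLA2 enzyme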
ZTA inh confirm – confirmation of Epstein-Barr virus ZTA DNA binding inhibitors | shares compounds with ZTA counter | Zta-ZRE DNA binding, fluorescence polarization | inhibition, % at 11.1 µM | 320 compounds, 30% hits;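 active means mean inhibition across triplicate runs above the hit threshold derived for the original primary screen, cut at about 33% in these data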;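 further: 0% = Zta with DMSO and 100% = wells lacking Zta protein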
EBNA-1 counter – blocks EBNA-1 DNA binding in ZTA counter-screen; AID 2362; inhibition, % at 14.8 µM; fluorescence polarization; shares compounds with ZTA counter; 320 tested, under 10 active; call rule not given here
Numbers without * were called inactive; . = no result shown; + = active, no number.

SMILES	ZTA counter	EBNA-1 inh	PREPL inh	LYPLA1 inh	LYPLA2 counter	ZTA inh confirm	EBNA-1 counter
Cc1ccc(-c2nn(-c3ccccc3)cc2C(=O)O)o1	36.7*	4.2	0.7	3.7	-1.0	-1.8	-13.4
O=C(O)/C(=C\c1ccc2ccccc2c1)c1cccc2ccccc12	36.4*	8.4	-0.3	-5.4	-7.5	1.8	8.5
Cn1c(SCC(=O)Nc2nncs2)nnc1C1CC1	-3.5	-7.5	12.7	-6.5	-0.6	.	.
CC1(C)CC(=O)C2=C(C1)OC(N)=C(C#N)C2c1ccccc1[N+](=O)[O-] (stereo not drawn)	128.9*	1.8	3.3	0.0	1.5	3.2	-11.6
Cc1ccc2c(C)c(C(=O)Nc3ccc(S(N)(=O)=O)cc3)oc2c1C	8.6	8.3	-120.8	-119.9	-259.6	.	.
CCOc1ccc(OCC)c(NC(=O)CN2CCN(c3cccc(C)c3)CC2)c1	6.9	-10.1	31.0	3.7	1.2	.	.
COC(=O)c1ccc(NC(=O)c2ccc(NC(=O)c3ccco3)cc2)cc1	38.9*	6.7	2.9	-20.1	-15.8	48.6*	23.4
COCC1CCCCN1C(=O)c1ccc2nc(Cc3ccc(OC)c(OC)c3)oc2c1 (stereo not drawn)	34.7*	10.0	5.8	-1.5	3.2	-5.6	-3.1
CC(C)c1ccc(NC(=O)COc2ccc(S(=O)(=O)N3CCOCC3)cc2)cc1	35.5*	2.5	8.1	0.5	-0.8	18.4	-9.6
O=C(Nc1cc(S(=O)(=O)N2CCOCC2)ccc1N1CCOCC1)c1ccc(S(=O)(=O)N2CCCCC2)cc1	-4.5	-11.4	16.4	0.2	3.7	.	.
Cc1ccc(SCC(=O)Nc2ccc(N3CCOCC3)cc2)cc1	-4.8	3.0	17.6	-0.4	-1.0	.	.
COc1ccc(CCNC(=O)C2c3ccccc3C(=O)N2CCC(C)C)cc1OC (stereo not drawn)	74.7*	-17.9	12.3	-3.9	-2.0	-6.2	5.0
CCOc1cccc(=O)c2c(C)n(Cc3ccccc3)c(C)c12	0.8	3.2	16.2	-0.9	0.9	.	.
COc1ccc(C(=O)O)cc1S(=O)(=O)Nc1cc(Cl)ccc1N1CCOCC1	-3.3	.	10.6	-1.0	2.1	.	.
COc1ccc(C2=[N+](C)CCn3cccc32)c(OC)c1	33.4*	11.8	11.2	-1.7	1.1	0.5	1.3
Cc1cc(C)c(/C([O-])=C(/C(=S)Nc2ccc(SC(F)F)cc2)[n+]2ccccc2)cc1C	-0.2	-5.9	8.1	0.5	-0.6	.	.
Nc1nc(N)c2cc(Sc3ccc4ccccc4c3)ccc2n1	33.8*	2.5	-63.0	-1.6	7.3	19.8	-3.5
CCCC(=O)Nc1ccc2oc(-c3cccnc3)nc2c1	44.8*	-6.7	-2.0	0.5	1.3	1.9	-4.7
Cc1ccc(-c2nc(CNC(=O)c3cc(C)on3)cs2)cc1	-17.7	-11.3	-11.2	0.2	-0.1	.	.
CCOC(=O)c1ccc(N2C=C(C(=O)OC)C(c3cccc(O)c3)C(C(=O)OC)=C2)cc1	5.1	16.4	-3.2	-0.6	-2.6	.	.
NS(=O)(=O)c1cccc(NC(=O)COC(=O)CCC(=O)c2cccs2)c1	.	.	9.1	.	.	.	.
O=C(NCCCN1CCOCC1)c1ccc(/C=C2\Oc3ccccc3N(Cc3ccccc3F)C2=O)cc1	48.0*	-1.2	-76.6	-11.1	-8.9	14.2	-6.3
Cn1c(N)nc2nc(CCc3ccccc3)c(=O)[nH]c2c1=O	1.5	-16.0	24.4	-3.2	-2.1	.	.
CCCCCCCCCCCCCCCC[n+]1ccc(C(N)=O)cc1	-7.8	-3.7	37.1	6.4	12.7	.	.
O=C(Nc1cc(S(=O)(=O)N2CCOCC2)ccc1N1CCOCC1)c1ccc(Cl)nc1	33.5*	7.4	-7.9	-2.0	0.8	5.3	4.7
SMILES	ZTA counter	EBNA-1 inh	PREPL inh	LYPLA1 inh	LYPLA2 counter	ZTA inh confirm	EBNA-1 counter
COc1ccc2nc(SCC(=O)Nc3cc(C)on3)c(C#N)cc2c1	49.8*	-6.3	5.3	-5.1	-1.6	11.5	5.5
O=C(CN1C(=O)NC2(CCc3ccccc32)C1=O)c1ccc(F)c(F)c1 (stereo not drawn)	-5.1	3.5	6.3	-0.8	-3.6	.	.
CC1=[N+](C)c2ccc3ccccc3c2C1(C)C	+	1.2	-125.4	-44.8	-83.5	69.0*	18.2
Fc1ccc(/C=N/NC2=Nc3cccc4cccc2c34)cc1	179.3*	0.4	26.9	-6.6	-5.0	-3.0	4.0
c1coc(-c2nnc(-c3ccco3)nn2)c1	36.6*	5.4	2.2	-5.5	10.9	33.3*	-7.8
C#CCOCCOCCOCCNc1nc(N2CCN(C(=O)[C@H](CCC(=O)O)n3cc(C(N)[C@H](C)CC)nn3)CC2)nc(N2CCN(C(=O)[C@H](Cc3cc4ccccc4[nH]3)n3cc(C(N)[C@H](C)CC)nn3)CC2)n1 (stereo partly drawn)	-7.6	1.9	9.0	-0.1	2.1	.	.
COc1cccc(=O)c2c(C)n(-c3ccc(C(=O)O)cc3)c(C)c12	45.8*	15.9	12.9	-0.5	2.1	-8.2	-4.0
NCCSc1c(-c2ccccc2)[nH]c2ccccc12	11.1	-5.4	35.1	-4.6	-5.4	.	.
NS(=O)(=O)c1ccc(NC(=O)c2cccc(N3C(=O)c4ccccc4C3=O)c2)cc1	61.4*	-1.8	0.2	-4.2	-2.4	58.4*	-0.9
COc1ccc(NC(=O)c2cc(S(=O)(=O)N3CCc4ccccc43)cn2C)c(OC)c1	-4.3	-5.5	0.3	0.1	4.7	.	.
O=C(CN1C(=O)c2ccccc2C1=O)Nc1ccc2c(c1)OCO2	7.9	4.3	5.9	1.2	4.2	.	.
CCN(CC)CCOC(=O)c1ccc(N/C=C(/C#N)c2nc(-c3ccc(OC)c(OC)c3)cs2)cc1	73.7*	2.0	36.7	-2.1	-11.1	50.8*	19.5
CCOC(=O)Cc1cc(=O)n2[nH]c(C(C)(C)C)cc2n1	8.3	11.6	-1.4	3.7	2.1	.	.
CC1=CC2=NC(=O)/C(=C\c3cc(C)n(-c4ccccc4)c3C)C(=N)N2O1	-1.8	5.1	4.5	-4.3	0.1	.	.
CCN(CC)CCOC(=O)c1ccc(N/C=C(/C#N)c2nc(-c3cccc(OC)c3)cs2)cc1	39.7*	-2.3	-8.4	-6.2	-4.2	3.5	-12.8
COc1ccc(Nc2nc(C)nc3c2oc2ccccc23)c(OC)c1	39.2*	0.3	24.1	1.4	3.9	23.1	-4.2
COC(=O)c1ccc(OC(=O)CCS(=O)(=O)c2ccc(C)cc2)cc1	0.3	-2.3	2.2	-0.6	0.1	.	.
CN(CCOc1ccccc1)C(=O)c1ccc(N2CCCC2)c([N+](=O)[O-])c1	6.4	-8.6	13.7	5.1	1.3	.	.
CCc1ccc2nc(N(CCCN(C)C)C(=O)c3ccc(S(=O)(=O)N4CCCc5ccccc54)cc3)sc2c1	37.3*	1.9	-5.9	-3.3	-1.3	6.7	-0.2
COc1ccc(C(=O)Nc2ccc(C(=O)Nc3cccnc3)cc2)cc1	52.2*	11.2	-1.9	-0.1	2.0	23.1	6.6
COc1cc(C#Cc2c(-c3cncn3C)n(C)c3ccc(-c4cnc(OC)nc4)cc23)cc(OC)c1	38.4*	.	38.8	3.8	-8.2	5.3	-1.7
O=C(C1CC1)N1CCN=C1SCc1ccc(F)cc1	-20.6	4.8	18.8	-1.4	1.2	.	.

Source: PubChem
